The values that follow come from PubChem BioAssay (Tox21).

SMILES strings stand for the structures. A number with no mark means an inactive call. Results filed as inconclusive are left out. Activity calls are given as the source filed them. Unless noted, the call rests on the fitted dose curve; in most records, active means well fitted curve in the direction sought with a large enough effect in the repeat runs; inconclusive means weak or mixed curves; inactive means no such curve, though single readings can be large; an effect the other way counts as inactive or inconclusive.

The target in assay [1] is Thyrotropin-releasing hormone receptor (Homo sapiens) (UniProt P34981). The assay is described as follows: qHTS assay to identify small molecule agonists of the thyrotropin-releasing hormone receptor (TRHR) signaling pathway (AID 1346891; calls by dose curve;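 further: HEK293 cells expressing TRHR with calcium dye readout; series mostly up to about 58 µM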). Summed up: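 Overnight-plated (18 h, 37 °C, 5% CO2) TRHR-Hek293 cells; 2 h calcium dye at 37 °C; compound in DMSO; 3-min kinetic fluorescence read.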

A short description of assay [2]: Human pregnane X receptor (PXR) small molecule agonists, qHTS cell viability counter screen (AID 1346977). Further: nearly all actives have a fitted effect of over 50% in size. An outline of the steps: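 After a 5hr pre-incubation, PXR-Luc HepG2 cells received compounds plus positive control in DMSO and were kept 24hr at 37C. Cell viability was quantified by fluorescence from CellTiter-Fluor added for the final hour.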
Background: Quantitative high-throughput screening tests each substance at several concentrations.

Assay [3] in a line: Caspase-3/7 induction in HepG2 cells by small molecules, qHTS assay (AID 1346978). Further: nearly all actives have a fitted effect of over 15% in size. Summed up: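 Wild-type HepG2 cells, 2,000/well, settled 5 hr at 37 C and 5% CO2, then compound-treated for 17 hr; caspase-3/7 activity read by luminescent Caspase-Glo 3/7 after 30 min at room temperature.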
Assay [4] in a line: Caspase-3/7 induction in CHO-K1 cells by small molecules, qHTS cell viability counter screen (AID 1346979). Further: nearly all actives have a fitted effect of over 35% in size. An outline of the steps:
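Multiplexed with Caspase-Glo 3/7 in CHO-K1 cells, this counter screen added CellTiter-Fluor after 16hr of compound exposure and recorded fluorescence 1hr later.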

Assay [5] can be described thus: Caspase-3/7 induction in CHO-K1 cells by small molecules, qHTS assay (AID 1346980). Further: nearly all actives have a fitted effect of over 15% in size. Summed up: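 Wild-type CHO-K1 cells exposed to compounds for 17hr at 37 C, 5% CO2. Caspase-3/7 activity then measured by Caspase-Glo 3/7 luminescence after 30min at room temperature.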
Assay [6] addresses Nuclear receptor subfamily 1 group I member 2 (Homo sapiens) (UniProt O75469). The assay is described as follows: Human pregnane X receptor (PXR) small molecule agonists, qHTS assay (AID 1346982). Further: nearly all actives have a fitted effect of over 35% in size. Summed up: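 Reporter HepG2 cells expressing PXR-Luc are cultured in charcoal-stripped FBS (5%), treated with compounds for 24 hr at 37 C, and assayed by ONE-Glo luminescence after 30 min at room temperature.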

In assay [7] the target is Cytochrome P450 2D6 (Homo sapiens) (UniProt P10635). The assay is described as follows: Cytochrome P450 Family 2 Subfamily D Member 6 (CYP2D6) small molecule antagonists: luciferase reporter qHTS assay (AID 1671196). Further: nearly all actives have a fitted effect of over 50% in size. Further: potency means the concentration at half of the fitted maximal effect. On activity change, negative = inhibition: series mostly up to about 120 µM. Summed up: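 Test chemicals meet CYP2D6 plus proluciferin substrate (10 min, RT); NADPH regenerating solution then drives turnover for 1 h. Detection reagent halts the reaction; luminescence measured after 20 min.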
(In general: Reporter assays use an easily measured gene product as a stand-in for the process of interest.)

Assay [8] has as its target Cytochrome P450 2C19 (Homo sapiens) (UniProt P33261). The assay is described as follows: Cytochrome P450 Family 2 Subfamily C Member 19 (CYP2C19) small molecule antagonists: luciferase reporter qHTS assay (AID 1671197). Further: nearly all actives have a fitted effect of over 65% in size. Further: potency means the concentration at half of the fitted maximal effect. On activity change, negative = inhibition: series mostly up to about 120 µM. An outline of the steps: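 CYP2C19 P450-Glo, 1536-well qHTS. Cpd + enzyme/proluciferin substrate 10 min RT; + NADPH regen, 37C 1 h; stop with luciferin detection reagent, 20 min RT, luminescence (RLU). Pos ctrl ketoconazole.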

The target in assay [9] is Cytochrome P450 2C9 (Homo sapiens) (UniProt P11712). The assay is described as follows: Cytochrome P450 Family 2 Subfamily C Member 9 (CYP2C9) small molecule antagonists: luciferase reporter qHTS assay (AID 1671198). Further: nearly all actives have a fitted effect of over 50% in size. Further: potency means the concentration at half of the fitted maximal effect. On activity change, negative = inhibition: series mostly up to about 120 µM. Summed up: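 P450-Glo proluciferin substrate with CYP2C9 enzyme; 10 min RT preincubation, then NADPH regeneration 1 h at 37C; luciferin detection reagent 20 min RT, luminescence in relative luminescence units.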

For assay [10], the target named is Cytochrome P450 1A2 (Homo sapiens) (UniProt P05177). The assay is described as follows: Cytochrome P450 Family 1 Subfamily A Member 2 (CYP1A2) small molecule antagonists: luciferase reporter qHTS assay (AID 1671199). Further: nearly all actives have a fitted effect of over 50% in size. Further: potency means the concentration at half of the fitted maximal effect. On activity change, negative = inhibition: series mostly up to about 120 µM. An outline of the steps: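 Steps: enzyme-substrate mix dispensed; test compounds and furafylline control pinned in; 10 min room temperature; NADPH regeneration solution added, 1 h; reaction stopped with luciferin detection reagent; luminescence read after 20 min.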

The target of assay [11] is Voltage-gated inwardly rectifying potassium channel KCNH2 (Homo sapiens) (UniProt Q12809). The assay is described as follows: Human Ether-a-go-go-Related Gene (hERG) channel small molecule antagonists: fluorescence cell-based qHTS assay (AID 1671200). Summed up: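 Cell line hERG-U2OS; dye FluxOR II, 1 h RT dark; Tl+ stimulus; ex 480/em 540 nm, read each second for 2 min.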
(In general: The hERG channel carries a current that helps repolarise heart muscle cells.)

The target in assay [12] is Cytochrome P450 3A4 (Homo sapiens) (UniProt P08684). The assay is described as follows: Cytochrome P450 Family 3 Subfamily A Member 4 (CYP3A4) small molecule antagonists: luciferase reporter qHTS assay (AID 1671201). Summed up: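 Room-temperature assay throughout: 10 min compound–enzyme/substrate preincubation, 1 h reaction after NADPH regeneration solution, 20 min detection. Luciferin formed from proluciferin substrate is quantified by luminescence.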

The nature of assay [13]: Caspase-3/7 induction in HepG2 cells by small molecules, qHTS cell viability counter screen (AID 1346981). Further: series mostly up to about 92 µM; nearly all actives have a fitted effect of over 30% in size. Summed up:
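In this quantitative HTS counter screen, compounds delivered in DMSO were left on unmodified HepG2 cells for 16 hr at 37 C. Viability was then determined fluorometrically with CellTiter-Fluor, in parallel with caspase-3/7 induction in the same wells.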
On the % scale 0 is the no-effect control and ±100 the full control effect.

Cytochrome P450 1A2 (Homo sapiens), sequence (P05177 whole entry, looked up): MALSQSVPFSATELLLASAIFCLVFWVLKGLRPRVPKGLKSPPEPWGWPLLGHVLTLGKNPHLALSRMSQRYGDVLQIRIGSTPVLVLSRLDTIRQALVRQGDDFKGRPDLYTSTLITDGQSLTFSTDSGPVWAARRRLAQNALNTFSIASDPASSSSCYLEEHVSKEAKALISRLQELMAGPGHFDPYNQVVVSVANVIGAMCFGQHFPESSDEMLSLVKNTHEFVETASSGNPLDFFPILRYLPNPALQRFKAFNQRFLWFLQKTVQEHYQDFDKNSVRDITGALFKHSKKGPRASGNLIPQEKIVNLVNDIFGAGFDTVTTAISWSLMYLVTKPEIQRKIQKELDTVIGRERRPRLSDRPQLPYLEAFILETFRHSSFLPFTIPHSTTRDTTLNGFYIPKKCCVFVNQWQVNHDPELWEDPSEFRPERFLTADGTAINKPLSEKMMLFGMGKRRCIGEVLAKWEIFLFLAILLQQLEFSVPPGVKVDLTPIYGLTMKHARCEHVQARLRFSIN
Thyrotropin-releasing hormone receptor (Homo sapiens), sequence (P34981 whole entry, looked up): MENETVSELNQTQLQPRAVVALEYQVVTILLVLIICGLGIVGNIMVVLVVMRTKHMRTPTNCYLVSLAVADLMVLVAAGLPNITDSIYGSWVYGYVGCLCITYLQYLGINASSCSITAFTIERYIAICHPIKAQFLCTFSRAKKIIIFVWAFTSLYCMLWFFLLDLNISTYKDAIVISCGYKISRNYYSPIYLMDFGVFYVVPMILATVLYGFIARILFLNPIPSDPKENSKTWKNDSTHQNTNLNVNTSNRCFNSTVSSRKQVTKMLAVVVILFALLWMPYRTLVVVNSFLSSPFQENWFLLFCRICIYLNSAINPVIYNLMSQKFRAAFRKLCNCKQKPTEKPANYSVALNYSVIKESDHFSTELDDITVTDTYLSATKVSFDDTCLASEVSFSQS
Cytochrome P450 2C9 (Homo sapiens), sequence (P11712 whole entry, looked up): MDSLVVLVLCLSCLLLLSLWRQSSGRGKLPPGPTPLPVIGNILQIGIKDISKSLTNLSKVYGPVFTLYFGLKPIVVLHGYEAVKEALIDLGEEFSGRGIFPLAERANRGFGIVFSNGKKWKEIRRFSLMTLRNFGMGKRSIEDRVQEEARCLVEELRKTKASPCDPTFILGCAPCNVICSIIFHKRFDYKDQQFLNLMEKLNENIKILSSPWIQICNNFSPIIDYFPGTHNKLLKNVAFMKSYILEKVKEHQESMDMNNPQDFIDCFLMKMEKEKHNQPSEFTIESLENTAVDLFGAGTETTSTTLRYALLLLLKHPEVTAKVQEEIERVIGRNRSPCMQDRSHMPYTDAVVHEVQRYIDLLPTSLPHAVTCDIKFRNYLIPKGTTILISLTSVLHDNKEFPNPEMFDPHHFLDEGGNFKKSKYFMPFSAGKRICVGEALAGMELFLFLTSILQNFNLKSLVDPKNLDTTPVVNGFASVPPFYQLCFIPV
Cytochrome P450 3A4 (Homo sapiens), sequence (P08684 whole entry, looked up): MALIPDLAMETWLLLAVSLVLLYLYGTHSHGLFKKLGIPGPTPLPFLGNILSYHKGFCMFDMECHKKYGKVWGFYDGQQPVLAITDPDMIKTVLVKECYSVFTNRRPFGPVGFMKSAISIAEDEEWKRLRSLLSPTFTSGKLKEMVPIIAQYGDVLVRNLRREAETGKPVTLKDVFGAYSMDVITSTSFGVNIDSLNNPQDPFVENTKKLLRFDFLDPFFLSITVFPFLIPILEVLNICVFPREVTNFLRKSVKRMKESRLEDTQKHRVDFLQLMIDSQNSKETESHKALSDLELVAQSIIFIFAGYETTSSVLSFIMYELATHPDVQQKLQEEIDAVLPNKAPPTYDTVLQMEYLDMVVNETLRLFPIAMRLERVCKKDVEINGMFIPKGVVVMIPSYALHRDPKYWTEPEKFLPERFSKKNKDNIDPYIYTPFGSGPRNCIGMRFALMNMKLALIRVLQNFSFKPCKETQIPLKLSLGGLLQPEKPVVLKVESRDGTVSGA
Nuclear receptor subfamily 1 group I member 2 (Homo sapiens), sequence (O75469 whole entry, looked up): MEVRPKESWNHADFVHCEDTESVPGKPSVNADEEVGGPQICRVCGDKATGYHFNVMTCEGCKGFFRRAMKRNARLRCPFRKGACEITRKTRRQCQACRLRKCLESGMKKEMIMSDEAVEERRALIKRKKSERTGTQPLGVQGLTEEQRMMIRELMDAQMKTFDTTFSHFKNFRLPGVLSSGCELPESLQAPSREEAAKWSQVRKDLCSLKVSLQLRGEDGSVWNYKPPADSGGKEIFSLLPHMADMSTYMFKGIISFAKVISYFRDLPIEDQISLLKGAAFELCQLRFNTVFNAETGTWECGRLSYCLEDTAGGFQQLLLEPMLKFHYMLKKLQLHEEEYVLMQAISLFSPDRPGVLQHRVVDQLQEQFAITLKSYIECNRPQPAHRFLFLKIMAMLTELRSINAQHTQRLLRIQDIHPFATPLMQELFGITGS
Cytochrome P450 2C19 (Homo sapiens), sequence (P33261 whole entry, looked up): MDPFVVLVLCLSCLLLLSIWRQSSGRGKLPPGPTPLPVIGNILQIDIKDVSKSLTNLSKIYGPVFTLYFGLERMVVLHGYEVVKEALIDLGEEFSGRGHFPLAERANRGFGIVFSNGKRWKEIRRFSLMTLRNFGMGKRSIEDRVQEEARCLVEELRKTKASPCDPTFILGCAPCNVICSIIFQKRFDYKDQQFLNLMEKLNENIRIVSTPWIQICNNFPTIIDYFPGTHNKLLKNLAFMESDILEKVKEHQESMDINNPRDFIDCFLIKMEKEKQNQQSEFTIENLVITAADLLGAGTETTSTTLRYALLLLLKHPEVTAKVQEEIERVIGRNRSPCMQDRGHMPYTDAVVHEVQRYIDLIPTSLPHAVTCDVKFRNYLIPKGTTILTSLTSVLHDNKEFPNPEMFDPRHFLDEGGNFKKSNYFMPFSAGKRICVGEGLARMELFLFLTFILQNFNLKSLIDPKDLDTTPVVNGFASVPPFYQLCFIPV
Voltage-gated inwardly rectifying potassium channel KCNH2 (Homo sapiens), sequence (Q12809 whole entry, looked up): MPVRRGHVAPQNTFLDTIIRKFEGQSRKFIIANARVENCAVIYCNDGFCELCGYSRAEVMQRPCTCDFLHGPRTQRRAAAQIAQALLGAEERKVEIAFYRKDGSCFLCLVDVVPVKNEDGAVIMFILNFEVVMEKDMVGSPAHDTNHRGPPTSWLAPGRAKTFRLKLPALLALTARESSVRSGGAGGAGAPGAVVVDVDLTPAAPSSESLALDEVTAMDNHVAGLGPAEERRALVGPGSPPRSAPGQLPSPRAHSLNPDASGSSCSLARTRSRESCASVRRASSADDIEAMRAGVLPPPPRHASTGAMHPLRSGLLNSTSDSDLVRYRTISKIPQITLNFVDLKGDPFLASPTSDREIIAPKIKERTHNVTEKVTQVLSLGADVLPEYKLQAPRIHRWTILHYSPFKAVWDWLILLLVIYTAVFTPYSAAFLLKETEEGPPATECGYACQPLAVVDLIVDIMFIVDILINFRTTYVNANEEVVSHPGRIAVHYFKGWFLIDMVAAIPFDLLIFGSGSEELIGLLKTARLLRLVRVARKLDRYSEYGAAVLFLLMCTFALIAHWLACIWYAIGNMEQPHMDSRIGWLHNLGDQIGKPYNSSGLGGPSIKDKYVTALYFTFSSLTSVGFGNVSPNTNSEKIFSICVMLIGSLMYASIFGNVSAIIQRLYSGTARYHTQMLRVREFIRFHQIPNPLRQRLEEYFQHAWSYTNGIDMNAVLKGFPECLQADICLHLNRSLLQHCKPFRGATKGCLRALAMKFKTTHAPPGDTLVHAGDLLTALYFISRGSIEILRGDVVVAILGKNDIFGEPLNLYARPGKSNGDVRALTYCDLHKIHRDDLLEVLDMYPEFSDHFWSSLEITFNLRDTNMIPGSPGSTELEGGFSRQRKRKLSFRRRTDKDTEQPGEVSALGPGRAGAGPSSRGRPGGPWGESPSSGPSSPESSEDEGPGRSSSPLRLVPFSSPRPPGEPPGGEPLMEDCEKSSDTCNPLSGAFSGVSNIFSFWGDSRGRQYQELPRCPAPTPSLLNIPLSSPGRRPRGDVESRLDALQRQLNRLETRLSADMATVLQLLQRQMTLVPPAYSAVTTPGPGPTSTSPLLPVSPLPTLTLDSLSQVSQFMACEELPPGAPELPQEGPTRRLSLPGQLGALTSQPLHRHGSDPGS
Cytochrome P450 2D6 (Homo sapiens), sequence (P10635 whole entry, looked up): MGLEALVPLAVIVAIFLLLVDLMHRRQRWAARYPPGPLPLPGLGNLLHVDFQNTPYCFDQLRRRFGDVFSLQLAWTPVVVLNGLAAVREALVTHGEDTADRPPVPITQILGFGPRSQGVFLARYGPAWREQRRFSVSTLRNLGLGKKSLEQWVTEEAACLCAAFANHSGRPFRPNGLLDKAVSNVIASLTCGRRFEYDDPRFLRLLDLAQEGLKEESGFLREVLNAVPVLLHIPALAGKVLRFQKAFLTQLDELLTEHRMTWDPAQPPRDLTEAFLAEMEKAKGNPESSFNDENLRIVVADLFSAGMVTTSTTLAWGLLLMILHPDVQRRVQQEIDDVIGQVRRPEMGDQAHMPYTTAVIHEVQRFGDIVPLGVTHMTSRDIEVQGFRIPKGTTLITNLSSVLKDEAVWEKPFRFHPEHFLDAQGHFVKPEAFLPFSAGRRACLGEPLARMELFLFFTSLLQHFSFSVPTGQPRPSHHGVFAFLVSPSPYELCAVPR

For the molecule `CC(C)(O)Cc1ccccc1`, the molecule was classed as inactive in assay [1], in assay [3] and in assay [5]. Besides, the Potency entry in assay [2], in [4], in assay [6], in [7], in [8] and in assay [9] was “inactive” in each case. For the same molecule, the Potency entry in assay [10], in assay [11] and in assay [12] was “inactive” throughout.
Consider `Nc1ncnc2c1ncn2Cc1c(F)cccc1Cl`, for which the molecule was classed as inactive in [1], in assay [3] and in [13]. For the same molecule, the Potency entry in [2], in assay [4], in [7], in assay [8], in [9] and in assay [10] was “inactive” throughout. Also, the Potency entry in assay [11] and in [12] was “inactive” each time.
As for `c1ccc2cnncc2c1`, the outcome in assay [1], in assay [3] and in [13] was inactive. The Potency result in [2], in [4], in assay [6], in [7], in assay [9] and in assay [11] was “inactive” throughout. For the same molecule, the Potency entry in assay [12] was “inactive”. In assay [10], the Potency was 14.2 µM (active).
Regarding `CC(C)(O)c1ccccc1`, the call in [1], in assay [3] and in assay [5] was inactive. The Potency entry in [2], in assay [4], in assay [6], in [7], in [11] and in [12] was “inactive” in each case. The Potency in assay [8] was 68.1 µM (active).
For `O=[N+]([O-])c1ccc(CCO)cc1`, the molecule was called inactive in assay [1], in assay [3] and in assay [13]. Further, the Potency result in assay [2], in [4], in [6], in assay [7], in [8] and in [9] was “inactive” throughout. Moreover, the Potency result in assay [12] was “inactive”.
Turning to `CC(=O)N[C@@H](CCC(N)=O)C(=O)O`, the result in assay [1], in assay [3] and in assay [13] was inactive. The Potency result in assay [2], in assay [4], in assay [6], in assay [7], in [8] and in [9] was “inactive” in each case. Further, the Potency entry in [10], in assay [11] and in [12] was “inactive” in each case.
Consider `CCCCCCCCCCCl`, for which the molecule was called inactive in assay [1], in assay [3] and in assay [13]. Further, the Potency entry in assay [2], in [4], in assay [6], in assay [7], in assay [8] and in assay [9] was “inactive” in each case. For the same molecule, the Potency result in [11] and in assay [12] was “inactive” each time.
For the molecule `NC(=S)Nc1cccc2ccccc12`, the figures for the activation in [1] and in assay [6] were -0.377% [at 5.23 µM] and -0.9% [at 8.39 µM], respectively. Also, the activity change, negative = cytotoxicity in assay [2] is -0.344% [at 8.39 µM]; in assay [4] it was -1.57% [at 8.39 µM]. Further, the caspase activation in assay [3] is 1% [at 8.39 µM]. Besides, in assay [5], the caspase-3/7 activation is 0.137% [at 8.39 µM]. Besides, the Potency in assay [7] was 2.01 µM (active). Besides, the activity change, negative = inhibition in [8] was -10% [at 10.5 µM]; in assay [9], -2.82% [at 10.5 µM]; in [10], -26.4% [at 10.5 µM]; in [11], 1.12% [at 6.97 µM]; in assay [12], 1.29% [at 10.5 µM].
Turning to `CCCCC=O`, the outcome in assay [1], in [3] and in assay [5] was inactive. Besides, the Potency entry in assay [2], in assay [4], in [6], in assay [7], in assay [10] and in assay [11] was “inactive” each time. Also, in [12], the Potency entry was “inactive”. The Potency in assay [8] was 71 µM (active); in [9] it was 79.6 µM (active).
In the case of `CO[Si](OC)(OC)OC`, the outcome in assay [1], in assay [3] and in assay [13] was inactive. Further, the Potency result in assay [2], in assay [4], in assay [6], in assay [7], in [8] and in [9] was “inactive” in each case. The Potency entry in [11] and in assay [12] was “inactive” each time. In assay [10], the Potency was 31 µM (active).
